This is a sample that favours compounds with a hit; in the whole collection about 1.3% have one here.
Mito fusion yeast = inhibitors of mitochondrial division or activators of mitochondrial fusion. S. cerevisiae fusion-defective mutant growth rescue, CellTiterGlo 48 h. Potency, µM (top dose mostly 46.1 µM), inactives show at the highest dose growth rescue (activation), most hits filed as activators. 320,000 tested, 0.23% active. AID 485298; also: potency is read from the fitted curve at half-maximal effect; % of control where 0% means no effect; nearly all actives have a fitted effect of over 45% in size
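Yeast fusion mutant, YPEG (non-fermentable carbon), compound, 48 h at 37C non-permissive; CellTiterGlo added, 10 min RT, luminescence read. Rescued growth = division inhibition.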
BRCA1 expr act = BRCA1 expression activation | MCF7-BRCA1-FFLuc reporter, luminescence, 48 h; response scale: scaled: vehicle 0%, 10 µM genistein 100% | Potency, µM (series often up to 46.1 µM), for the others: top-dose activation, actives largely listed as activators | 380,000 tested, 1.1% active | AID 624202; also: potency is read from the fitted curve at half-maximal effect; nearly all actives have a fitted effect of over 80% in size
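48 h compound treatment of MCF7-BRCA1-FFLuc cells (phenol-red free MEM, 37 °C), then 15 min with luciferase substrate and luminescence imaging.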
p53 reactivator = mutant p53 re-activation in reporter cells; AID 504706; Potency, µM (titrated, usually from 92.2 µM), inactives show at the highest dose activity change, positive = activation, actives largely listed as activators; H1299 p53-A138V BP100-luciferase reporter, luminescence, 24 h; 320,000 tested, 0.063% active; also: potency is read from the fitted curve at half-maximal effect; % of control where 0% means no effect; nearly all actives have a fitted effect of over 45% in size
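p53-null H1299 cells stably carrying temperature-sensitive p53-A138V and a BP100-luciferase reporter were pinned with compounds (4-point, 1:5 series) and held 24 hrs at 37 deg C. Luminescence was read 10 min after detection reagent.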
TCR act = activators of T cell receptors; primary human leukocytes, anti-CD3, IL-2 HTRF, 48 h; Potency, µM (doses to about 9.22 µM), for inactives: at the top dose activation of IL-2 secretion, most hits filed as activators; 330,000 tested, under 10 active; AID 504894; also: % of control where 0% means no effect
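Primary human leukocytes receive a-CD3 beads and test compound and are incubated 48 hr. Secreted IL-2 is then assayed by HTRF, measuring 665nm acceptor emission after 320nm excitation of the europium donor.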
IL2 activator = IL-2 activation. IL-2 activation reporter assay, cell-based qHTS; stimulated with anti-CD3/CD4/CD28 beads; in transgenic mouse T cells. activation, % (series mostly up to about 46 µM). 360,000 tested, 0.065% active. AID 652025; in the data active = activation above about 50%; inconclusive = mostly about 30% to 49%; also: 0% is about no effect
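Unstimulated transgenic mouse T cells preincubated 60 min with compound, then stimulated with anti-CD3/anti-CD4-coated beads plus anti-CD28 for 18 h at 37 degrees C. IL-2 response read as EGFP and DsRed fluorescence by plate cytometry.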
* hit, by the source's call; ? = inconclusive; nt = no result given; [ ] = dose if it differs, or a comment. Unless noted, calls follow the shape of the dose curve; as a rule, active = well fitted curve in the direction sought with a large enough effect; inconclusive = small, poorly fitted or top-dose-only effect, or another doubt; inactive = no such curve, though single readings can be large; an effect the other way counts as inactive or inconclusive.

SMILES | Mito fusion yeast | BRCA1 expr act | p53 reactivator | TCR act | IL2 activator
COc1cccc(C(=O)Nc2nc(-c3nnn(-c4cccc(Cl)c4C)c3C)ns2)c1 | nt | 3% | nt | nt | nt
COc1ccc(CNc2ncnc3nc[nH]c23)cc1 | nt | 37% | nt | nt | nt
O=C(CSCC(=O)N1CCCc2ccccc21)Nc1nc(-c2ccccc2)cs1 | 18µM* | 44% | 21% | -4% | -3
O=C(NCCc1ccccc1)c1cccc(Br)c1 | -2% | 13µM* | 3% | 2% | -4
COc1cc2c(NC3CCN(C)CC3)nc(N3CCCN(C)CC3)nc2cc1O | nt | 7% | nt | nt | nt
C=CCn1cc(/C=C/c2cc[n+](C)cc2)c2ccccc21 | -5% | -45% | nt | 8% | 457*
COc1cc2c(NC3CCN(C)CC3)nc(N3CCCCC3)nc2cc1OCCOCCN1CCCC1 | nt | -13% | nt | nt | nt
COc1cccc(C(=O)COc2ccc3c(C)c(Cc4ccccc4)c(=O)oc3c2)c1 | 1% | 8% | -6% | 3%[46.1 µM] | -5
COc1ccc(-c2nc3sc(CCNC(=O)c4cccc(C(F)(F)F)c4)c(C)n3n2)cc1 | nt | 6.3µM* | nt | nt | nt
Cc1ccc(Nc2ncc3c(n2)CC(C)(C)CC3=O)cc1 | -2% | 2µM* | 21% | -6% | 1
Cc1cccn2c(=O)cc(CSc3nnc(NC(=O)COc4ccccc4)s3)nc12 | 8% | nt | nt | nt | nt
COc1ccc(CN(Cc2ccccc2)C(=O)c2cccc(C#N)c2)cc1COc1ccc(NC(C)=O)cc1 | nt | -39% | nt | nt | nt
COc1cc2c(NC3CCN(C(C)C)CC3)nc(N3CCCN(C)CC3)nc2cc1OCCOCCN1CCCC1 | nt | -58% | nt | nt | nt
C(=C\c1cnc2ccccc2n1)/c1ccc2c(c1)OCO2 | nt | -70% | nt | nt | nt
CCCSc1nsc(NC(=O)CCC)n1 | 15% | 1.4µM* | 26% | -9% | 2
CC(=O)NC1=C(C#N)CCC1 | nt | -10% | nt | nt | nt
O=C(Nc1ccc(Cl)cc1Cl)c1cnn2c1NC(=C1CC1)C=C2C(F)F | nt | 2% | nt | nt | nt
C/C(=C\c1ccc(N)cc1)c1nc2ccccc2[nH]1 | -19% | 7.9µM* | ? | 1% | 0
COc1ccc(-c2cnc(C(O)c3ccccc3)[nH]2)cc1 (stereo not given) | nt | 13µM* | nt | nt | 0
COc1ccccc1CNC(=O)CCCCn1c(=O)c2ccccc2n(CC(=O)Nc2cccc(Cl)c2)c1=O | nt | 8% | nt | nt | nt
Cc1cc(=O)[nH]c2nnc(-c3ccc(Br)cc3)n12 | 2% | 4µM* | 7% | 2% | 8
C=C1C=C(C(F)F)n2ncc(C(=O)N3CCc4ccccc4C3)c2N1 | nt | 5% | nt | nt | nt
CCc1ccc(NC(=O)Cn2c(=O)n(CC3CCCO3)c(=O)c3cc(OC)c(OC)cc32)cc1 (stereo not given) | nt | 14% | nt | nt | nt
O=C(N/N=C\c1ccccc1F)c1ccc(-c2ccccc2)cc1 | -4% | 10µM* | -2% | 0% | -1
CN(C)c1ccc(C2CCc3ccccc3N2C(=O)c2ccccc2)cc1 (stereo not given) | nt | -8% | nt | nt | nt
SMILES | Mito fusion yeast | BRCA1 expr act | p53 reactivator | TCR act | IL2 activator
Cc1ccc(NC(=O)CC2CCCC2)c(Br)c1 | -3% | 13µM* | ? | 3% | 0
CCc1cc(=O)oc2cc(OCc3ccc(C(=O)O)o3)ccc12 | -2% | 6.3µM* | ? | -83% | -4
COc1cccc(OCc2cc(C(=O)N(C)C3CCCCC3)no2)c1 | nt | 11µM* | nt | nt | -1
O=C(c1cc(COc2cccc(C(F)(F)F)c2)on1)N1C[C@H]2CC[C@H]1C2 | 3% | 13µM* | 6% | -3% | -5
COc1ccc(C)cc1Nc1n[n+](-c2ccccc2)c(-c2cc([N+](=O)[O-])cc(OC)c2O)s1 | -1% | 2% | 14% | -3% | 180*
SCc1nc2ccccc2[nH]1 | nt | -6% | nt | nt | nt
O=C(COC(=O)Cn1cnc2ccccc21)Nc1ccc(Br)cc1 | nt | 10% | nt | nt | 1
CC(=O)Nc1ccc(/C=C/C(=O)c2ccc(-n3nncc3-c3ccccc3)cc2)cc1 | nt | -56% | nt | nt | nt
CCOc1ccc(-c2nnc(-c3cccs3)o2)cc1OCC | -1% | 8.9µM* | 16% | nt | -1
CCOC(=O)CNC(=O)C1CCCCC1 | nt | 9% | nt | nt | nt
S=C(Nc1ccc(Cl)cc1)Nc1ccc2c(c1)OCCO2 | -15% | 7.1µM* | ? | 1% | -3
Cc1cc(C(=O)COC(=O)c2ccc(NC(=O)CC#N)cc2)c(C)n1C1CC1 | 3% | 4.5µM* | 21% | 0% | 3
Cc1ccc(S(=O)(=O)NNC(=O)c2ccc(C(=O)N(c3ccccc3)c3ccccc3)cc2)cc1 | nt | -22% | nt | nt | nt
Cc1cccc(N/N=C2/COC(C)(C)CC2=O)c1 | 1% | 7.9µM* | ? | -2%[46.1 µM] | -2
Cc1ccc(-c2nnn3c2nc(NCc2ccc4c(c2)OCO4)c2ccccc23)cc1 | nt | 6% | nt | nt | nt
O=C(C[n+]1c2ccccc2cc2ccccc21)c1ccc(F)cc1 | nt | 2% | nt | nt | nt
O=[N+]([O-])c1nn(-c2ccccc2)n(O)c1=NCCc1ccccc1 | 18µM* | 31% | ? | 6%[46.1 µM] | 0
CCc1ccc(NC(=O)Nc2ccc3c(c2)CCC3)cc1 | -1% | 3.5µM* | 10% | 3% | -1
O=C(Cc1ccccc1)n1nc(-c2ccco2)nc1SCc1ccccc1 | -1% | 11µM* | 14% | 1% | -1
c1ccc(CCNc2nc(-c3cccnc3)cs2)cc1 | 1% | 8.9µM* | ? | 2% | 3
Cc1ccc2c(Cl)c(C(=O)NC3CC3)sc2c1 | 2% | 2.8µM* | 23% | -3% | -5
Brc1ccc[n+](CCc2ccccc2)c1 | nt | -4% | nt | nt | nt
O=C(CSc1ccsc1[N+](=O)[O-])NCc1ccccc1 | 5% | ? | 8% | 1% | 0
N#C/C(=C\c1ccc(-c2cc(Cl)ccc2Cl)o1)C(=O)Nc1cccc2ncccc12 | -57% | nt | nt | nt | nt
CCOC(=O)c1sc(NC(=O)c2ccncc2)c(C#N)c1C | 11µM* | -91% | 14% | 4% | -3
SMILES | Mito fusion yeast | BRCA1 expr act | p53 reactivator | TCR act | IL2 activator
CC1(C)OB(c2cnc(C#N)nc2)OC1(C)C | nt | -9% | nt | nt | nt
COc1ccc(N=C2S/C(=C\c3cc(C)n(C)c3C)C(=O)N2CC(C)C)cc1 | -2% | -43% | -8% | -1% | -5
O=C(/C=C/c1ccc2c(c1)OCCO2)c1ccccc1 | -12% | 7.1µM* | ? | -1% | -1
COc1cccc(C(=O)Nc2ccc3ccccc3c2)c1 | 4% | 94% | nt | 5% | -1
CCCC/C(O)=C1\C(=O)CC(C)(C)CC1=Nc1ccccc1OC | 13% | -14% | -8% | -7% | 1
CC(=O)c1ccc(NC(=O)c2ccc(N3CCCC3=O)cc2)cc1 | -4% | 17% | 7% | -1% | 0
Clc1cc(Cl)c2nc(N3CCOCC3)sc2c1 | -1% | 11µM* | ? | 0%[46.1 µM] | -3
CCN(CC)c1ccc(/C=C2\CCC(/C=N/NC(=O)c3ccc(=O)n(C)c3)=C2N2CCOCC2)cc1 | 0% | -55% | -9% | 1%[46.1 µM] | 71*
Cc1ccc(N2CCN(C(=O)c3nn(C)c4c3CS(=O)(=O)c3ccccc3-4)CC2)c(C)c1 | 11µM* | 0% | -4% | -7% | 2

Bioassay records from PubChem BioAssay.
